# Results taken from PubChem BioAssay (EPA / NIEHS).
# Where “and” joins values, the source holds several entries; their conditions need not be identical. Equal values may be shown once. Results filed as inconclusive are left out. Some structures have more than one record in an assay (separate samples or runs), and their calls can disagree. Calls of active or inactive are those of the source. The calls were made as follows, unless noted: active = hit-call score of the fitted dose curve at least 0.9, where 1 is the maximum; inactive = score below 0.9.
# What was measured:
# [1] = target: Bile acid receptor (Homo sapiens) (UniProt Q96RI1); assay: ATG_FXR_TRANS: Attagene TRANS-FACTORIAL HepG2 Assay for Farnesoid X Receptor (FXR) (AID 2282979; active = hit-call score of the fitted dose curve at least 0.9, where 1 is the maximum;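 also: hits raise reporter mRNA above DMSO so AC50 marks FXR activation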); conditions: HepG2 Attagene TRANS FXR-GAL4 reporter transcription
# Sequence of Bile acid receptor (Homo sapiens) (Q96RI1 whole entry, looked up, the tested form may be a part): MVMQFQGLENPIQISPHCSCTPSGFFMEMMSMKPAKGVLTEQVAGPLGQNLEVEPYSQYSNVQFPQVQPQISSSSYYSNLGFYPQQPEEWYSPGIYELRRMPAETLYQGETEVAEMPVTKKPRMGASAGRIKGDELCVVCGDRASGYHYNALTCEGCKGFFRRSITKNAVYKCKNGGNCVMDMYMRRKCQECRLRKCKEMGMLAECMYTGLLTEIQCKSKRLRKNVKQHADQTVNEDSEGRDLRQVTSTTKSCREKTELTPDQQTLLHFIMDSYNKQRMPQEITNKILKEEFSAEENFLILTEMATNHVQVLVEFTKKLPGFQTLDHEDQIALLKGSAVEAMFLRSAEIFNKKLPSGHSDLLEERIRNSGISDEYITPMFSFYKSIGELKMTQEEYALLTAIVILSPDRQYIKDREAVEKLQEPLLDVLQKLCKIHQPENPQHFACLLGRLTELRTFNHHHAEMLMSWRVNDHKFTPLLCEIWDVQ
# How it was run: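 Transient transfection of HepG2 with multiplexed GAL4-UAS reporter units; exogenous FXR-GAL4 chimera. Dose 24 h → TriZol RNA → oligo(dT) RT → PCR, 6-FAM primer extension, HpaI cut → CE. Gain vs DMSO.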
# [2] = target: Oxysterols receptor LXR-beta (Homo sapiens) (UniProt P55055); assay: ATG_LXRb_TRANS: Attagene TRANS-FACTORIAL HepG2 Assay for human Liver X Receptor beta (LXRb) (AID 2282981; active = hit-call score of the fitted dose curve at least 0.9, where 1 is the maximum); conditions: HepG2 Attagene TRANS GAL4-LXRb reporter, mRNA
# Sequence of Oxysterols receptor LXR-beta (Homo sapiens) (P55055 whole entry, looked up, the tested form may be a part): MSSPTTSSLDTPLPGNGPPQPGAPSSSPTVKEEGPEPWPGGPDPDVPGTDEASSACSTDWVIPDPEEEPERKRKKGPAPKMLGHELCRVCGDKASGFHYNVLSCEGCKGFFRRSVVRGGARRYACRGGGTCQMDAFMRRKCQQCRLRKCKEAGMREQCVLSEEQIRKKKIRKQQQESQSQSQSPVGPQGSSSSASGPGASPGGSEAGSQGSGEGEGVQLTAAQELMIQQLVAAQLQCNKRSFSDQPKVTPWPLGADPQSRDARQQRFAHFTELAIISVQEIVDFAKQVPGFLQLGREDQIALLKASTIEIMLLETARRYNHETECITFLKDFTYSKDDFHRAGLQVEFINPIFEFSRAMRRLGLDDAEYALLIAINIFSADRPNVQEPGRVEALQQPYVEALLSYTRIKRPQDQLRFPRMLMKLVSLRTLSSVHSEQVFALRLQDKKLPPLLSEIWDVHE
# How it was run: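 Cells: HepG2, transiently transfected with GAL4-UAS reporter units plus LXRb-Gal4 fusion. Treatment: 24 h. Detection: reporter mRNA by RT-PCR, 6-FAM labelling, HpaI digestion, capillary electrophoresis.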
# [3] = target: Hepatocyte nuclear factor 4-alpha (Homo sapiens) (UniProt P41235); assay: ATG_HNF4a_TRANS: Attagene TRANS-FACTORIAL HepG2 Assay for human Hepatocyte Nuclear Factor 4 alpha (HNF4a) (AID 2282982; active = hit-call score of the fitted dose curve at least 0.9, where 1 is the maximum); conditions: HepG2 HNF4a transactivation reporter, mRNA readout
# Sequence of Hepatocyte nuclear factor 4-alpha (Homo sapiens) (P41235 whole entry, looked up): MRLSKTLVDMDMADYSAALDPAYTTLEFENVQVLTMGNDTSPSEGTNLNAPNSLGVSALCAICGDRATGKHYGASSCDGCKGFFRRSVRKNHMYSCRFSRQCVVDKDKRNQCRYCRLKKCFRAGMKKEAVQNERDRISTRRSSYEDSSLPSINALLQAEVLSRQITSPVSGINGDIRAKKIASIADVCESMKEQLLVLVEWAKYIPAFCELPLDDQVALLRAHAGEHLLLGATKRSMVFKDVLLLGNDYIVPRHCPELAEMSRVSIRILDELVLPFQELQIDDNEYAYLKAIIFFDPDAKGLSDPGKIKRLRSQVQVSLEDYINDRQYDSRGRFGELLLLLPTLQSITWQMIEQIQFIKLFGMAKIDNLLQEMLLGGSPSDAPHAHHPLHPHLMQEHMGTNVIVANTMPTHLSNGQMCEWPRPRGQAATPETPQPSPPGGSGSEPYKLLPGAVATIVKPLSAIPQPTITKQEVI
# How it was run: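 Transfected HepG2 reporter cells are dosed for 24 h; reporter RNA is reverse-transcribed, amplified, fluorescently labelled and HpaI-digested before CE sizing. Positive-direction fit against DMSO.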
# [4] = ATG_M_06_TRANS: Attagene TRANS-FACTORIAL HepG2 Assay for M06 Transcription Factor (Internal Marker) (AID 2282983; active = hit-call score of the fitted dose curve at least 0.9, where 1 is the maximum); conditions: HepG2 Attagene TRANS M06 internal marker reporter
# How it was run: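 Transfect HepG2 with MRTUs → dose compounds 24 h → isolate RNA, oligo(dT) RT → PCR with reporter primers → 6-FAM primer extension → HpaI digest → CE fragment analysis. Positive direction vs DMSO.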
# [5] = ATG_M_32_TRANS: Attagene TRANS-FACTORIAL HepG2 Assay for M32 Transcription Factor (Internal Marker) (AID 2282984; active = hit-call score of the fitted dose curve at least 0.9, where 1 is the maximum;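 also: transcript level of a background control reporter unit measured by RT-PCR and capillary electrophoresis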); conditions: HepG2 Attagene TRANS M32 internal marker reporter
# How it was run: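 Using transiently transfected HepG2 cells exposed to test chemicals for 24 h, reporter transcripts are converted to labelled cDNA fragments and quantified by capillary electrophoresis. DMSO defines the activity baseline.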
# [6] = target: Nuclear receptor subfamily 4 group A member 2 (Homo sapiens) (UniProt P43354); assay: ATG_NURR1_TRANS: Attagene TRANS-FACTORIAL HepG2 Assay for human Nuclear Receptor Related Protein 1 (NURR1) (AID 2282985; active = hit-call score of the fitted dose curve at least 0.9, where 1 is the maximum); conditions: HepG2 Attagene TRANS reporter, mRNA readout
# Sequence of Nuclear receptor subfamily 4 group A member 2 (Homo sapiens) (P43354 whole entry, looked up): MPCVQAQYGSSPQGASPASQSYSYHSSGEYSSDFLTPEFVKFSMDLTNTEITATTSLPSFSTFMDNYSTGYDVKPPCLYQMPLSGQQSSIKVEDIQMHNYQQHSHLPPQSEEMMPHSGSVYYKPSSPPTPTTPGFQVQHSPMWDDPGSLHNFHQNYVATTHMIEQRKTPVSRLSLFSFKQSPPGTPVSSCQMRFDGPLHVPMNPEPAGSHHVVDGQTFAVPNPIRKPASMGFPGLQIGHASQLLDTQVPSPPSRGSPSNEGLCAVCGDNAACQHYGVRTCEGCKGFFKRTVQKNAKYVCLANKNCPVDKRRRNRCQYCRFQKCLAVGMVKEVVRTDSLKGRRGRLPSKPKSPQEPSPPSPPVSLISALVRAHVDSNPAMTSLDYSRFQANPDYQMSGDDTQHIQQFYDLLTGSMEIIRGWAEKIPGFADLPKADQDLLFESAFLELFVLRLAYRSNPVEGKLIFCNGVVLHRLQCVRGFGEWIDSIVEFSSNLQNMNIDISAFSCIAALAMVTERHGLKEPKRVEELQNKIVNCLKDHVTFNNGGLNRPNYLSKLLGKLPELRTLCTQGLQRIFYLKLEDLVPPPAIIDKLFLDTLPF
# How it was run: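 Cells: HepG2, transiently transfected. Exposure: 24 h. Detection: fluorescence of labelled RT-PCR products separated by capillary electrophoresis; upward fit versus DMSO.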
# [7] = target: Transcriptional activator Myb (Homo sapiens) (UniProt P10242); assay: ATG_Myb_CIS: Attagene CIS-FACTORIAL HepG2 Assay for human Myeloblastosis (Myb) Proto-Oncogene Transcription Factor (AID 2282986); conditions: HepG2 Attagene CIS-FACTORIAL Myb reporter transcription; actives raise or lower the signal
# Sequence of Transcriptional activator Myb (Homo sapiens) (P10242 whole entry, looked up): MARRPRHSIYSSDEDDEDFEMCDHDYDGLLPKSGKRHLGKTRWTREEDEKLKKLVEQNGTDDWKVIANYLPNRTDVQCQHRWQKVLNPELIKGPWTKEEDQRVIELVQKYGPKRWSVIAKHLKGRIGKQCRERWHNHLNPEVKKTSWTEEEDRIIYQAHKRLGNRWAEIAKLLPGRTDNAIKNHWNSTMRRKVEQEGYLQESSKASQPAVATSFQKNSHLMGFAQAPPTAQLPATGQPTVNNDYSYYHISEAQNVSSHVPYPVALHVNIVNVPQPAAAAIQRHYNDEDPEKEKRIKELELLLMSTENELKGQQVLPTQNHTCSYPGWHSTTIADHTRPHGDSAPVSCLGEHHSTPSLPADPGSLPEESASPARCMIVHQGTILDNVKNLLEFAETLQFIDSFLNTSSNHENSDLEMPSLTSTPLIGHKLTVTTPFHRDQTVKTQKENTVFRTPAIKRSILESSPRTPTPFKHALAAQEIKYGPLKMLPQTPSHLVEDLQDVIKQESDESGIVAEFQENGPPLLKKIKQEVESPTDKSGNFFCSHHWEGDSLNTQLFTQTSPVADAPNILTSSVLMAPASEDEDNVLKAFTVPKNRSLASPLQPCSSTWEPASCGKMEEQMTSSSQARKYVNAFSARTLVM
# How it was run: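 Reporter mRNA is quantified by RT-PCR and capillary electrophoresis 24 h after dosing HepG2 cells transfected with cis-regulated reporter units, which track endogenous transcription factor activity. Gain and loss of signal are fitted versus DMSO baseline.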
# [8] = target: Nuclear respiratory factor 1 (Homo sapiens) (UniProt Q16656); assay: ATG_NRF1_CIS: Attagene CIS-FACTORIAL HepG2 Assay for human Nuclear Respiratory Factor 1 (NRF1) Orphan Gene (AID 2282987); conditions: HepG2 NRF1 cis-element reporter, Attagene multiplex; actives raise or lower the signal
# Sequence of Nuclear respiratory factor 1 (Homo sapiens) (Q16656 whole entry, looked up): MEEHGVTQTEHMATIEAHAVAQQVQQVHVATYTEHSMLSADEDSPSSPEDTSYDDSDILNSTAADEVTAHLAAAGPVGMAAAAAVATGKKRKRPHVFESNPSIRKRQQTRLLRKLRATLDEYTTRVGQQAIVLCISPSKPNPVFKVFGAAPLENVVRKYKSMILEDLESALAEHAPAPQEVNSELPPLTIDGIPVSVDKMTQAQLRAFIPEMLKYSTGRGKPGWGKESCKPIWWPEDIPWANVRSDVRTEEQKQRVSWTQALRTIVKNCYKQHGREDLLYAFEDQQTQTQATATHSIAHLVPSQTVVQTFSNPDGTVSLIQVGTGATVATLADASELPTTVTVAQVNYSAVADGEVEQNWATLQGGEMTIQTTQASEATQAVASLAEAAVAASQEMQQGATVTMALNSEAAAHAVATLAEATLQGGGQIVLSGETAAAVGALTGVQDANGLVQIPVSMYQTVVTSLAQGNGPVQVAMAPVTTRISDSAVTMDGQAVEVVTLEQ
# How it was run: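 Endogenous NRF1-driven reporter transcription in transfected HepG2 cells after 24 h treatment. Readout: RT-PCR products, 6-FAM labelled and resolved by capillary electrophoresis; changes fitted both directions relative to DMSO.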
# [9] = ATG_NFI_CIS: Attagene CIS-FACTORIAL HepG2 Assay for human Nuclear Factor I (NFI) (AID 2282989); conditions: HepG2 cis-regulatory reporter, NFI response element transcription; actives raise or lower the signal
# How it was run: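 HepG2, transient MRTU, 24 h exposure; RNA→cDNA→PCR→FAM label→HpaI→CE fluorescence. Bidirectional fit, DMSO = baseline.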
# [10] = target: Myc proto-oncogene protein (Homo sapiens) (UniProt P01106); assay: ATG_Myc_CIS: Attagene CIS-FACTORIAL HepG2 Assay for human Myelocytomatosis (Myc) Proto-Oncogene Transcription Factor (AID 2282990); conditions: HepG2, Attagene cis-reporter transcription factor activity; actives raise or lower the signal
# Sequence of Myc proto-oncogene protein (Homo sapiens) (P01106 whole entry, looked up): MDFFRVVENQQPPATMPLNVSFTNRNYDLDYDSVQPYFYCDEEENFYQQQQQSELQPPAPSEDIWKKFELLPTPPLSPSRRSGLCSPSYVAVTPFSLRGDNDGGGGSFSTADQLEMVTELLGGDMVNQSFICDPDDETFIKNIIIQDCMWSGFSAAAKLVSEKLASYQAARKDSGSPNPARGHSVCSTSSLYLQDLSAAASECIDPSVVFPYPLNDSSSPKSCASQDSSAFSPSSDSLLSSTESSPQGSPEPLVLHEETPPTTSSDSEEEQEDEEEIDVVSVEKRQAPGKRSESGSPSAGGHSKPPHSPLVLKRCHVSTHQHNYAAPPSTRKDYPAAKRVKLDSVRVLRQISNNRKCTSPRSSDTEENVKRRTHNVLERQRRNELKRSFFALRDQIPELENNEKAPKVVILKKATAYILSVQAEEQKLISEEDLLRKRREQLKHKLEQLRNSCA
# How it was run: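 HepG2, transient MRTU transfection (cis promoters, endogenous TFs); 24 h dosing; TriZol RNA → oligo(dT) RT → PCR → 6-FAM primer extension → HpaI cut → CE. Bidirectional fit vs DMSO.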
# [11] = ATG_NF_kB_CIS: Attagene CIS-FACTORIAL HepG2 Assay for human Nuclear Factor Kappa B (NF-kB) (AID 2282991); conditions: HepG2 Attagene cis-factorial NF-kB reporter mRNA; actives raise or lower the signal
# How it was run: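 Readout is reporter transcript level, gain or loss versus DMSO, measured 24 h post-dose via RT-PCR, fluorescent labelling and capillary electrophoresis. Human HepG2 liver cells carried transiently transfected CIS reporter constructs reflecting endogenous factors.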
# [12] = ATG_NRF2_ARE_CIS: Attagene CIS-FACTORIAL HepG2 Assay for human Nuclear Factor Erythroid 2 Related Factor 2 (NFR2) response to Antioxidant Response Elements (ARE) (AID 2282992); conditions: HepG2 Attagene ARE/NRF2 reporter, transcription factor activity; actives raise or lower the signal;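 as to AC50: reporter mRNA level measured by RT-PCR and capillary electrophoresis fluorescence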
# How it was run: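 Transient MRTU transfection of HepG2; 24 h compound exposure; TriZol RNA, RT with oligo(dT), PCR, 6-FAM primer extension, HpaI cut, CE. Bidirectional fit vs DMSO.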
# [13] = ATG_Oct_MLP_CIS: Attagene CIS-FACTORIAL HepG2 Assay for human Octamer-Binding Transcription Factor (Oct) (AID 2282993); conditions: HepG2 Attagene cis-factorial Oct reporter, mRNA; actives raise or lower the signal
# How it was run: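 Multiplexed cis-reporter assay in human liver HepG2 cells, 24 h incubation. Reporter RNA amplified and labelled, then resolved by capillary electrophoresis; DMSO serves as negative control and baseline.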
# [14] = target: Cellular tumor antigen p53 (Homo sapiens) (UniProt P04637); assay: ATG_p53_CIS: Attagene CIS-FACTORIAL HepG2 Assay for human p53 Transcription Factor (AID 2282994); conditions: HepG2 p53 cis-element reporter, Attagene mRNA; actives raise or lower the signal
# Sequence of Cellular tumor antigen p53 (Homo sapiens) (P04637 whole entry, looked up): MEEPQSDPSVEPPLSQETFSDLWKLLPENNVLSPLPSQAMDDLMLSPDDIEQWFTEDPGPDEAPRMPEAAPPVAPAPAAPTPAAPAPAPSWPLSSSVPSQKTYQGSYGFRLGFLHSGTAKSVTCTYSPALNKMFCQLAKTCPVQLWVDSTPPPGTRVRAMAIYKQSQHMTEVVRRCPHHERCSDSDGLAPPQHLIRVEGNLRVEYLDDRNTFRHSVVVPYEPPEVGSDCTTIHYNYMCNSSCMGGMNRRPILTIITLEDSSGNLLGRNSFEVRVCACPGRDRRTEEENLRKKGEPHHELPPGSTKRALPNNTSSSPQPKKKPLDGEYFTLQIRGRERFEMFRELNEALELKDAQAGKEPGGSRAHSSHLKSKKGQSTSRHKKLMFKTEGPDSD
# How it was run: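 HepG2, transient MRTU transfection (cis promoter elements, endogenous TFs); 24 h dosing; RNA isolation, RT-PCR, 6-FAM primer extension, HpaI digest, CE fluorescence; bidirectional fit vs DMSO.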
# [15] = BSK_3C_TissueFactor: BioMAP Diversity Plus: 3C Assay for Tissue Factor Biomarker Activity (AID 2282997); conditions: BioMAP 3C HUVEC, tissue factor biomarker readout; actives raise or lower the signal
# How it was run: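 ELISA read-out of Tissue Factor levels on human umbilical vein endothelium collected 24 h after chemical dosing. Gain or loss of signal was fitted relative to DMSO.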
# [16] = BSK_3C_uPAR: BioMAP Diversity Plus: 3C Assay for Urokinase-type plasminogen activator receptor (uPAR) Biomarker Activity (AID 2282998); conditions: BioMAP 3C HUVEC, uPAR biomarker ELISA; actives raise or lower the signal
# How it was run: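 Dose primary human umbilical vein endothelial cells, incubate 24 h, measure cell-surface uPAR by ELISA, then fit the signal in both directions against the DMSO negative control.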
# [17] = BSK_3C_VCAM1: BioMAP Diversity Plus: 3C Assay for Vascular cell adhesion molecule 1 (VCAM1) Biomarker Activity (AID 2282999); conditions: BioMAP 3C HUVEC, VCAM1 ELISA, cytokine-stimulated; actives raise or lower the signal
# How it was run: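 Endothelial cells from human umbilical vein are treated with test chemical. At 24 h, VCAM-1 is measured by ELISA, and responses in either direction are fitted relative to DMSO.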
# [18] = BSK_4H_Eotaxin3: BioMAP Diversity Plus: 4H Assay for Eotaxin 3 Biomarker Activity (AID 2283000); conditions: primary human endothelial cells (HUVEC); actives raise or lower the signal;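 as to outcome: CCL26 protein level quantified by ELISA in parallel with SRB cytotoxicity check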
# How it was run: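 Chemicals were added to human umbilical vein endothelium cultures, and Eotaxin-3 was quantified by ELISA at 24 h. Values were derived by bidirectional fitting with DMSO serving as negative control and activity baseline.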
# [19] = target: human Peroxisome Proliferator-activated Receptor alpha (PPARa), PPARA (gene 5465) (UniProt Q07869); assay: ATG_PPARa_TRANS: Attagene TRANS-FACTORIAL HepG2 Assay for human Peroxisome Proliferator-activated Receptor alpha (PPARa) (AID 2283001; active = hit-call score of the fitted dose curve at least 0.9, where 1 is the maximum)
# Sequence of human Peroxisome Proliferator-activated Receptor alpha (PPARa), PPARA (gene 5465) (Q07869 whole entry, looked up, the tested form may be a part): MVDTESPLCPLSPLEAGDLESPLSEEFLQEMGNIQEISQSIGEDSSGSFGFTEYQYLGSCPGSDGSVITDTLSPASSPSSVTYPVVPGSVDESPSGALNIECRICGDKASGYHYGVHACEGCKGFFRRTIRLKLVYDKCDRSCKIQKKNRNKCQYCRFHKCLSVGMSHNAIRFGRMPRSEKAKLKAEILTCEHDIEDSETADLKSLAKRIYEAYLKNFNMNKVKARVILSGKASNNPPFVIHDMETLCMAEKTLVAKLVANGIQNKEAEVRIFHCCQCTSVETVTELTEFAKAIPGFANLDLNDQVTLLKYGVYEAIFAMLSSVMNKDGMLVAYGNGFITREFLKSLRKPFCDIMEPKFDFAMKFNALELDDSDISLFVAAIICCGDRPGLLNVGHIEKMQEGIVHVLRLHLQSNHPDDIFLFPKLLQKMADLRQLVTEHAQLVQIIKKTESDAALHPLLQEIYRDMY
# How it was run: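 Reporter transcripts from GAL4-UAS units in transfected HepG2 were quantified 24 h after dosing. Detection used reverse transcription, PCR, fluorescent primer extension and capillary electrophoresis, with DMSO as baseline.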
# [20] = target: Oxysterols receptor LXR-alpha (Homo sapiens) (UniProt Q13133); assay: ATG_LXRa_TRANS: Attagene TRANS-FACTORIAL HepG2 Assay for human Liver X Receptor alpha (LXRa) (AID 2282980; active = hit-call score of the fitted dose curve at least 0.9, where 1 is the maximum); conditions: HepG2 Attagene TRANS reporter, LXRa transactivation
# Sequence of Oxysterols receptor LXR-alpha (Homo sapiens) (Q13133 whole entry, looked up, the tested form may be a part): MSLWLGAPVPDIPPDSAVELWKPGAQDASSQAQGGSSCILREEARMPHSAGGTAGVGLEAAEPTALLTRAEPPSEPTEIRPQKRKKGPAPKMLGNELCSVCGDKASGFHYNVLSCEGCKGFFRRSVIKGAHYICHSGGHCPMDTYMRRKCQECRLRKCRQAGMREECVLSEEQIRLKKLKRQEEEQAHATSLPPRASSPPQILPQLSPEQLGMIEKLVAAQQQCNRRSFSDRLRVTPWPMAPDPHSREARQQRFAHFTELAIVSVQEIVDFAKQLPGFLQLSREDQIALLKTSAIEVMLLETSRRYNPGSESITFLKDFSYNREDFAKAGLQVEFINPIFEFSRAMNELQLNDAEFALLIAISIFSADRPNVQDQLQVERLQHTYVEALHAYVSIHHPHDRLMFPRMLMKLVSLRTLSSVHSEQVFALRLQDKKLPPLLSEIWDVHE
# How it was run: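 Transfect HepG2 with GAL4-UAS multiplex reporter constructs (TRANS format, chimeric receptor-GAL4); treat 24 h; extract RNA, reverse-transcribe, PCR-amplify, FAM-label, HpaI-digest; resolve fragments by capillary electrophoresis. Upward response vs DMSO.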
structure (smiles),measurement,setting,value
CCCCC(CC)COC(=O)c1ccccc1C(=O)OCC(CC)CCCC (stereo not given),outcome,[1],inactive
same,outcome,[2],inactive
same,outcome,[3],inactive
same,outcome,[4],inactive
same,outcome,[5],inactive
same,outcome,[6],inactive
same,outcome,[7],inactive
same,outcome,[8],inactive
same,outcome,[9],inactive
same,outcome,[10],inactive
same,outcome,[11],inactive
same,outcome,[12],inactive
same,outcome,[13],inactive
same,outcome,[14],inactive
same,outcome,[15],inactive
same,outcome,[16],inactive
same,outcome,[17],inactive
same,outcome,[18],inactive
same,outcome,[19],inactive
CNC(=O)ON=CC(C)(C)SC,outcome,[1],inactive
same,outcome,[20],inactive
same,outcome,[2],inactive
same,outcome,[3],inactive
same,outcome,[4],inactive
same,outcome,[5],inactive
same,outcome,[6],inactive
same,outcome,[7],inactive
same,AC50,[8],43.4 µM (active)
same,outcome,[8],inactive
same,outcome,[9],inactive
same,outcome,[10],inactive
same,outcome,[11],inactive
same,outcome,[12],inactive
same,outcome,[13],inactive
same,outcome,[14],inactive
same,outcome,[16],inactive
same,outcome,[17],inactive
same,outcome,[18],inactive
same,outcome,[19],inactive
COc1nc(NC(C)C)nc(NC(C)C)n1,outcome,[1],inactive
same,outcome,[20],inactive
same,outcome,[2],inactive
same,outcome,[3],inactive
same,outcome,[4],inactive
same,outcome,[5],inactive
same,outcome,[6],inactive
same,outcome,[7],inactive
same,outcome,[8],inactive
same,outcome,[9],inactive
same,outcome,[10],inactive
same,outcome,[11],inactive
same,outcome,[12],inactive
same,AC50,[13],41.1 µM (active)
same,outcome,[13],inactive
same,outcome,[14],inactive
same,outcome,[16],inactive
same,outcome,[17],inactive
same,outcome,[18],inactive
same,outcome,[19],inactive
OC(c1ccc(Cl)cc1)(c1cncnc1)c1ccccc1Cl (stereo not given),outcome,[20],inactive
same,outcome,[2],inactive
same,outcome,[3],inactive
same,outcome,[4],inactive
same,outcome,[5],inactive
same,outcome,[6],inactive
same,outcome,[7],inactive
same,outcome,[8],inactive
same,outcome,[9],inactive
same,AC50,[10],12.5 µM (active)
same,outcome,[10],inactive
same,AC50,[12],12.8 µM (active)
same,outcome,[12],inactive
same,AC50,[13],26.3 µM (active)
same,outcome,[13],inactive
same,outcome,[14],inactive
same,AC50,[16],17.4 µM (active)
same,outcome,[17],inactive
same,outcome,[18],inactive
same,outcome,[19],inactive
COC(=O)c1ccccc1C(=O)OC,outcome,[1],inactive
same,outcome,[20],inactive
same,outcome,[2],inactive
same,outcome,[5],inactive
same,outcome,[7],inactive
same,outcome,[8],inactive
same,outcome,[9],inactive
same,outcome,[10],inactive
same,outcome,[11],inactive
same,outcome,[12],inactive
same,outcome,[13],inactive
same,outcome,[14],inactive
same,outcome,[15],inactive
same,outcome,[16],inactive
same,outcome,[17],inactive
same,outcome,[18],inactive
same,outcome,[19],inactive
CNC(=S)S,outcome,[20],inactive
same,outcome,[2],inactive
same,outcome,[3],inactive
same,outcome,[4],inactive
same,outcome,[5],inactive
same,outcome,[6],inactive
same,outcome,[7],inactive
same,outcome,[8],inactive
same,outcome,[9],inactive
same,outcome,[10],inactive
same,outcome,[11],inactive
same,AC50,[12],26.7 µM (active) and 17.6 µM (active)
same,AC50,[13],50 µM (active)
same,outcome,[13],inactive
same,outcome,[14],inactive
same,outcome,[16],inactive
same,AC50,[17],12.2 µM (active)
same,AC50,[18],27.6 µM (active)
same,outcome,[19],inactive
